# Measured values from PubChem BioAssay (NCATS).
# Values without a mark were called inactive. Inconclusive results are not listed. Where a call stands in place of a potency, no number is given. Active and inactive are the calls of the source. Unless noted, calls follow the shape of the dose curve; as a rule, active = well fitted curve in the direction sought with a large enough effect; inconclusive = small, poorly fitted or top-dose-only effect, or another doubt; inactive = no such curve, though single readings can be large; an effect the other way counts as inactive or inconclusive.
# Columns and labels:
# [1] = test system: JEG-3; test: Primary qHTS to identify gynecologic anti-cancer compounds using libraries of approved drugs and bioactive compounds (AID 1345084); conditions: Gynecologic cancer cell panel viability, ATPlite luminescence, 48 h; series mostly up to 57.5 µM; also: nearly all actives have a fitted effect of over 55% in size; also: potency is read from the fitted curve at half-maximal effect
# In short: (§1)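 48 h compound exposure at 37 C, 5% CO2; five-point qHTS. ATPlite luminescence readout of cell ATP.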
# [2] = test system: OV90; test: as above; conditions: Gynecologic cancer cell panel viability, ATPlite luminescence, 48 h; series mostly up to 57.5 µM
# In short: as §1
# [3] = test system: PA-1; test: as above; conditions: Gynecologic cancer cell panel viability, ATPlite luminescence, 48 h; series mostly up to 57.5 µM
# In short: as §1
# [4] = test system: SKOV3; test: as above; conditions: Gynecologic cancer cell panel viability, ATPlite luminescence, 48 h; series mostly up to 57.5 µM
# In short: as §1
# [5] = test system: Tov-21-G; test: as above; conditions: Gynecologic cancer cell panel viability, ATPlite luminescence, 48 h; series mostly up to 57.5 µM
# In short: as §1
# [6] = qHTS assay to identify inhibitors of the type 1 interferon - major histocompatibility complex class I in skeletal muscle: Counter screen cell viability and HiBit confirmation (AID 1347412); conditions: iHSKM muscle cells + IFN-b, HiBiT or CellTiter-Glo, 24 h; for activity change, negative = inhibition: at 45.9 µM (top of the series); also: potency is read from the fitted curve at half-maximal effect; as to all read-outs here: nearly all actives have a fitted effect of over 60% in size
# In short: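 CRISPR HLA-B*08:01-HiBit immortalized human myoblasts (C25cl48) stimulated with 4 ng/ml IFN-beta and compounds (12-point 1:3, top 46 uM final) for 24 h at 37 C. Duplicate plates read by HiBit lytic luminescence or CellTiter Glo ATP.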
# [7] = test system: Tov112D; test: Primary qHTS to identify gynecologic anti-cancer compounds using libraries of approved drugs and bioactive compounds (AID 1345084); conditions: Gynecologic cancer cell panel viability, ATPlite luminescence, 48 h; series mostly up to 57.5 µM; also: nearly all actives have a fitted effect of over 55% in size; also: potency is read from the fitted curve at half-maximal effect
# In short: as §1
# [8] = Drug repurposing screens with cells derived from glioblastoma tumor samples (AID 1345199); conditions: GBM patient neurospheres viability, ATP luminescence, 48 h; also: nearly all actives have a fitted effect of over 40% in size; also: potency is read from the fitted curve at half-maximal effect
# In short: (§2)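 Four patient lines of CD133+ GBM neurospheres were screened at several concentrations; hits were retested in those lines plus three slower-growing GBM lines, using 48-hour treatment and ATP-based viability.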
# [9] = test system: astro; test: as above; conditions: viability, ATP luminescence, 48 h; series mostly up to 45.9 µM
# In short: as §2
# [10] = biological target: Nuclear receptor subfamily 1 group I member 2 (Rattus norvegicus) (UniProt Q9R1A7); test: qHTS assay for small molecule activators of the rat pregnane X receptor (rPXR) signaling pathway (AID 651751; call rule not given here); conditions: rPXR reporter cells, luciferase (One-Glo), 24 h
# Chain of Nuclear receptor subfamily 1 group I member 2 (Rattus norvegicus) (Q9R1A7 whole entry, looked up): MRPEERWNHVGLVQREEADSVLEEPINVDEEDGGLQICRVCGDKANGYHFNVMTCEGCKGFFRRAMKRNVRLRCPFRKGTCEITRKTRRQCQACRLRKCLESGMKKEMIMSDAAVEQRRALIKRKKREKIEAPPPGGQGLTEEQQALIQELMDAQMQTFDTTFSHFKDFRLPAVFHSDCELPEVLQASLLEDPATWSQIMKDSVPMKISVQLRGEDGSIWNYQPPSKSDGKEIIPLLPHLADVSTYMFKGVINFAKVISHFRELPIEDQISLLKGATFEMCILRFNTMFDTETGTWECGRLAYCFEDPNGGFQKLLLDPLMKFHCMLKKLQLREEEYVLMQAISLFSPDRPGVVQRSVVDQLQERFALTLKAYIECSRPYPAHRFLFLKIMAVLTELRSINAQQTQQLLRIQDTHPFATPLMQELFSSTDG
smiles,measurement,setting,value
CNC(=O)c1ccccc1Nc1nc(Nc2ccc(N3CCOCC3)cc2OC)ncc1Cl,Potency,[1],inactive
same,Potency,[2],1 µM (active)
same,Potency,[3],14.1 µM (active)
same,Potency,[4],11.2 µM (active)
same,Potency,[5],12.6 µM (active)
same,Potency,[6]; HiBiT,1.4 µM (active)
COc1cc(-c2nn(C3CCC(N4CCN(C(C)=O)CC4)CC3)c3ncnc(N)c23)ccc1NC(=O)c1cc2ccccc2n1C (stereo not given),Potency,[1],inactive
same,Potency,[2],inactive
same,Potency,[4],inactive
same,Potency,[7],inactive
Cc1cn(-c2cc(NC(=O)c3ccc(C)c(Nc4nccc(-c5cccnc5)n4)c3)cc(C(F)(F)F)c2)cn1,Potency,[1],inactive
same,Potency,[2],inactive
same,Potency,[3],12.6 µM (active)
same,Potency,[5],inactive
same,Potency,[7],inactive
CC(C)c1cc(-c2n[nH]c(=O)n2-c2ccc3c(ccn3C)c2)c(O)cc1O,Potency,[1],inactive
same,Potency,[2],2.51 µM (active)
same,Potency,[3],0.251 µM (active)
same,Potency,[5],0.282 µM (active)
same,Potency,[6]; HiBiT,0.0176 µM (active)
CC(=O)SC[C@@H](C)C(=O)N1CCC[C@H]1C(=O)N[C@@H](Cc1ccccc1)C(=O)O,Potency,[1],inactive
same,Potency,[2],inactive
same,Potency,[3],inactive
same,Potency,[5],inactive
same,Potency,[7],inactive
same,"activity, negative = cell killing","[8]; at 45.9 µM (top of the series), tumour line B",-6.65%
same,"activity, negative = cell killing","[8]; at 45.9 µM (top of the series), tumour line D",2.25%
same,"activity, negative = cell killing","[8]; at 46.1 µM (top of the series), tumour line C",-6.2%
same,Potency,[9],inactive
Nc1cc(C(F)(F)F)c(-c2cc(N3CCOCC3)nc(N3CCOCC3)n2)cn1,Potency,[1],7.94 µM (active)
same,Potency,[2],10 µM (active)
same,Potency,[3],6.31 µM (active)
same,Potency,[7],2.82 µM (active)
CN(C)CC(C)(C)CNc1nn2c(-c3ccccc3)nnc2cc1C1CCC1,Potency,[1],inactive
same,Potency,[2],inactive
same,Potency,[3],inactive
same,Potency,[5],inactive
same,Potency,[7],inactive
O=C(O)CCCc1c[nH]c2ccccc12,Potency,[1],inactive
same,Potency,[2],inactive
same,Potency,[3],inactive
same,Potency,[4],inactive
same,Potency,[5],inactive
same,Potency,[7],inactive
same,max response,[10],-0.908%
COc1ccc2c(OCc3nnc4ccc(-c5ccccc5)nn34)ccnc2c1,Potency,[1],inactive
same,Potency,[2],inactive
same,Potency,[3],inactive
same,Potency,[5],inactive
same,Potency,[7],inactive
CCOC(=O)C1=C(C)NC2=C(C(=O)CC(C)(C)C2)C1c1ccc(-c2ccccc2)cc1 (stereo not given),Potency,[1],inactive
same,Potency,[2],inactive
same,Potency,[4],10 µM (active)
same,Potency,[7],31.6 µM (active)
same,Potency,[6]; HiBiT,2.49 µM (active)
same,"activity change, negative = inhibition",[6]; Viability,-16.2%
CC1(C)CC(=O)c2c(C(F)(F)F)nn(-c3ccc(C(N)=O)c(NC4CCC(OC(=O)CN)CC4)c3)c2C1 (stereo not given),Potency,[1],inactive
same,Potency,[2],0.355 µM (active)
same,Potency,[3],0.316 µM (active)
same,Potency,[5],0.355 µM (active)
same,Potency,[6]; HiBiT,0.0557 µM (active)
Cc1ccc2nc(NC(=O)CSc3nc4c(c(=O)n3-c3ccccc3)SCC4)sc2c1,Potency,[1],inactive
same,Potency,[2],inactive
same,Potency,[3],inactive
same,Potency,[5],inactive
same,Potency,[7],inactive
CC(C)CC(=O)Nc1n[nH]c2c1CN(C(=O)C1CCN(C)CC1)C2(C)C,Potency,[1],inactive
same,Potency,[2],7.94 µM (active)
same,Potency,[3],0.447 µM (active)
same,Potency,[7],7.94 µM (active)
same,Potency,[6]; HiBiT,0.701 µM (active)
same,"activity change, negative = inhibition",[6]; Viability,10.8%
Cn1c2ccccc2c2c3c(c4c5ccccc5n(CCC#N)c4c21)CNC3=O,Potency,[1],inactive
same,Potency,[2],inactive
same,Potency,[4],17.8 µM (active)
same,Potency,[7],inactive
C[C@@H](Oc1cc(-c2cnn(C3CCNCC3)c2)cnc1N)c1c(Cl)ccc(F)c1Cl,Potency,[1],28.2 µM (active)
same,Potency,[2],25.1 µM (active)
same,Potency,[3],14.1 µM (active)
same,Potency,[5],14.1 µM (active)
same,Potency,[7],inactive
same,Potency,[6]; HiBiT,17.6 µM (active)
same,Potency,[6]; Viability,27.9 µM (active)
CC1(O)CC(c2nc(-c3ccc4ccc(-c5ccccc5)nc4c3)c3c(N)nccn23)C1 (stereo not given),Potency,[1],inactive
same,Potency,[2],inactive
same,Potency,[3],inactive
same,Potency,[4],inactive
same,Potency,[5],inactive
same,Potency,[7],inactive
same,"activity change, negative = inhibition",[6]; Viability,-13.8%
Cc1cn2cc(C(=O)N(C)CCO)cc(N[C@@H]3CCOc4cccc(C)c43)c2n1,Potency,[1],inactive
same,Potency,[2],inactive
same,Potency,[4],inactive
same,Potency,[5],inactive
same,Potency,[7],inactive
Cc1[nH]nc2ccc(-c3cncc(OC[C@@H](N)Cc4ccccc4)c3)cc12,Potency,[1],10 µM (active)
same,Potency,[2],3.55 µM (active)
same,Potency,[3],3.55 µM (active)
same,Potency,[5],2.82 µM (active)
same,Potency,[7],2 µM (active)
same,Potency,[6]; HiBiT,0.991 µM (active)
same,"activity change, negative = inhibition",[6]; Viability,-12.9%
NC(=O)c1cccc2cn(-c3ccc([C@@H]4CCCNC4)cc3)nc12,Potency,[1],inactive
same,Potency,[2],inactive
same,Potency,[4],inactive
same,Potency,[5],inactive
CN(C)Cc1c(C(=O)NCCOc2ccc(C(=O)NO)cc2)oc2ccccc12,Potency,[1],3.55 µM (active)
same,Potency,[2],1.58 µM (active)
same,Potency,[3],1 µM (active)
same,Potency,[4],7.08 µM (active)
same,Potency,[5],7.94 µM (active)
same,Potency,[7],3.16 µM (active)
same,Potency,[6]; HiBiT,0.787 µM (active)
same,"activity change, negative = inhibition",[6]; Viability,-5.27%
CN(C)c1nc(Cc2ccc(NC(=O)c3ccc4ccccc4c3)cc2)nc(Cl)c1CC(=O)O,Potency,[1],inactive
same,Potency,[2],inactive
same,Potency,[3],inactive
same,Potency,[5],inactive
same,Potency,[7],inactive
C=CC(=O)Nc1cc2c(Nc3ccc(F)c(Cl)c3)ncnc2cc1OCCCN1CCOCC1,Potency,[1],inactive
same,Potency,[2],inactive
same,Potency,[3],inactive
same,Potency,[4],3.16 µM (active)
same,Potency,[7],inactive
same,Potency,[9],11.2 µM (active)
same,Potency,[6]; HiBiT,15.7 µM (active)
same,"activity change, negative = inhibition",[6]; Viability,-26.8%
COC(=O)Nc1ccc(-c2nc(N3CCOCC3)c3cnn(C4CCN(Cc5cccnc5)CC4)c3n2)cc1,Potency,[2],4.47 µM (active)
same,Potency,[3],15.8 µM (active)
same,Potency,[4],2 µM (active)
same,Potency,[5],2.82 µM (active)
Cc1cc(N2CCOCC2)cc2[nH]c(-c3c(NC[C@@H](O)c4cccc(Cl)c4)cc[nH]c3=O)nc12,Potency,[1],inactive
same,Potency,[3],14.1 µM (active)
same,Potency,[4],14.1 µM (active)
same,Potency,[6]; HiBiT,6.25 µM (active)
